These results are taken from ChEMBL document CHEMBL4296182, “CO-ADD screening of NIH NCI Diversity Set V”.

For part of these data: Measured potencies and affinities stand elsewhere.

The test system of one assay is Staphylococcus aureus. The assay is described as follows: Antibacterial activity against Staphylococcus aureus MRSA ATCC 43300 (CO-ADD:GP_020); MIC in CAMBH media using NBS plates, by Resazurin F(560/590). It counts as functional. Particulars: Concentration 20 uM, ASSAY_TEST Inhibition of Bacterial Growth, detection method Resazurin, Fluorescence (ex560/em590), MEDIA CAMHB, plate type 384well, CORNING #3640, time 18 hr.

For a further assay, the system named is Acinetobacter baumannii. Put plainly: Antibacterial activity against Acinetobacter baumannii ATCC 19606 (CO-ADD:GN_034); MIC in CAMBH media using NBS plates, by Resazurin F(560/590). Particulars: Concentration 20 uM, ASSAY_TEST Inhibition of Bacterial Growth, detection method Resazurin, Fluorescence (ex560/em590), MEDIA CAMHB, plate type 384well, CORNING #3640, time 18 hr. It counts as functional.

Another assay has as its system Escherichia coli. Put plainly: Antibacterial activity against Escherichia coli ATCC 25922 (CO-ADD:GN_001); MIC in CAMBH media using NBS plates, by Resazurin F(560/590). It counts as functional. The note with it: Concentration 20 uM, ASSAY_TEST Inhibition of Bacterial Growth, detection method Resazurin, Fluorescence (ex560/em590), MEDIA CAMHB, plate type 384well, CORNING #3640, time 18 hr.

The subject of the next assay is Klebsiella pneumoniae. Particulars: Concentration 20 uM; ASSAY_TEST Inhibition of Bacterial Growth; detection method Absorption (OD600); MEDIA CAMHB; plate type 384well; NBS; CORNING #3640; time 18 hr.
Another assay deals with Candida albicans. Particulars: 20 µM.
Another assay relates to Cryptococcus neoformans. Particulars: Concentration 20 uM; ASSAY_TEST Inhibition of Fungal Growth; detection method Resazurin; Absorption (OD600-OD570); plate type 384well; NBS; CORNING #3640.

Take `Cn1ncc2c(Sc3ccc(Cl)cc3)ncnc21`: the Inhibition with Staphylococcus aureus was -1.32%; in the assay with Acinetobacter baumannii, 15.79%; in the assay on Escherichia coli it was -1.92%; in the assay with Klebsiella pneumoniae it was 2.06%; with Candida albicans it was 4.47%; in the assay with Cryptococcus neoformans, -10.69%.

Take `CC(C)C(=O)c1ccc(O)c(O)c1`: the Inhibition in the assay on Staphylococcus aureus is -0.55%; in the assay with Acinetobacter baumannii, -3.52%; with Escherichia coli, -12.2%; in the assay with Klebsiella pneumoniae, 9.02%; in the assay with Candida albicans, 3.31%; with Cryptococcus neoformans, 21.92%.

For the molecule `Cc1nc(Br)c(Br)c(C)c1Br`, the Inhibition is 1.89% in the assay on Staphylococcus aureus; -12.31% in the assay on Acinetobacter baumannii; 7.33% with Escherichia coli; 11.41% with Klebsiella pneumoniae; 4.5% with Candida albicans; -9.77% with Cryptococcus neoformans.

Take `Oc1ccc2c(ccc3[nH]cnc32)c1`: the Inhibition was 7.97% in the assay on Staphylococcus aureus; -12.34% in the assay with Acinetobacter baumannii; 17.76% in the assay with Escherichia coli; 18.56% in the assay on Klebsiella pneumoniae; -0.43% in the assay with Candida albicans; -9.86% with Cryptococcus neoformans.

`Cc1csc(NC(=O)c2ccc(C(=O)Nc3nc(C)cs3)cc2)n1`: the Inhibition in the assay with Staphylococcus aureus is -1.48%; in the assay on Acinetobacter baumannii, 17.46%; in the assay with Escherichia coli it was 2.37%; in the assay with Klebsiella pneumoniae, 21.27%; in the assay with Candida albicans it was -0.71%; in the assay with Cryptococcus neoformans it was -1.68%.

For the molecule `COc1ccccc1/C=C(\C#N)C(=O)O`, the Inhibition in the assay on Staphylococcus aureus is 12.51%; in the assay on Acinetobacter baumannii, 1.75%; with Escherichia coli, 5.31%; in the assay on Klebsiella pneumoniae, 6.46%; in the assay with Candida albicans, 6.96%; in the assay on Cryptococcus neoformans, -7.1%.

With `Oc1ncnc(CN2CCCCC2)c1O`, the Inhibition was 7.4% in the assay on Staphylococcus aureus; 1.82% in the assay on Acinetobacter baumannii; 7.79% in the assay on Escherichia coli; 2.35% with Klebsiella pneumoniae; -1.92% in the assay on Candida albicans; -11.85% with Cryptococcus neoformans.

With `Cc1ccc2c(c1)sc1nncn12`, the Inhibition in the assay on Staphylococcus aureus is 15.32%; with Acinetobacter baumannii, -15.79%; with Escherichia coli, 12.68%; in the assay with Klebsiella pneumoniae, 5.69%; in the assay on Candida albicans, -0.75%; in the assay with Cryptococcus neoformans it was -11.46%.

As to `CN(C)S(=O)(=O)c1ccccc1N=C=S`, the Inhibition was 19.33% in the assay with Staphylococcus aureus; 5.01% in the assay on Acinetobacter baumannii; 10.9% with Escherichia coli; 5.89% in the assay with Klebsiella pneumoniae; 4.38% with Candida albicans; -9.71% in the assay with Cryptococcus neoformans.

With `O=C1c2ccccc2C2=C3C(O)=NN=C3CCN12`, the Inhibition with Staphylococcus aureus was 13.67%; with Acinetobacter baumannii it was 14.87%; with Escherichia coli, 4.79%; in the assay on Klebsiella pneumoniae, 9.82%; with Candida albicans, 5.2%; in the assay with Cryptococcus neoformans, -1.84%.

As for `CCC(=Cc1ccc(CC)cn1)CC`, the Inhibition was 5.02% with Staphylococcus aureus; -14.68% in the assay with Acinetobacter baumannii; 4.35% in the assay with Escherichia coli; 10.54% with Klebsiella pneumoniae; 0.05% in the assay with Candida albicans; -5.56% in the assay with Cryptococcus neoformans.

Consider `Cc1ccc(/N=N/c2ccc(C)cc2NC(=O)Nc2ccccc2F)cc1`, for which the Inhibition in the assay with Staphylococcus aureus stood at 3.8%; with Acinetobacter baumannii, 6.73%; in the assay with Escherichia coli, 1.93%; in the assay on Klebsiella pneumoniae, 9.05%; in the assay on Candida albicans, 6.78%; in the assay with Cryptococcus neoformans, 3.6%.

Take `COC1OC(O)C(NC(=O)C(F)(F)F)CC1O` (stereo unspecified): the Inhibition was 15.69% with Staphylococcus aureus; 9.13% in the assay on Acinetobacter baumannii; 5.88% with Escherichia coli; 16.01% in the assay on Klebsiella pneumoniae; 3.69% with Candida albicans; -8.11% in the assay with Cryptococcus neoformans.

Regarding `c1coc(CNc2[nH]cnc3nncc2-3)c1`, the Inhibition in the assay on Staphylococcus aureus was 12.65%; in the assay on Acinetobacter baumannii, -12.11%; in the assay with Escherichia coli, 11.54%; in the assay with Klebsiella pneumoniae, 7.55%; in the assay with Candida albicans, 0.96%; in the assay with Cryptococcus neoformans it was -6.46%.

Take `Cn1cnc([N+](=O)[O-])c1Sc1nnc(-c2cccnc2)n1C`: the Inhibition in the assay on Staphylococcus aureus was 12.02%; in the assay with Acinetobacter baumannii it was 15.57%; in the assay on Escherichia coli, -1.31%; in the assay on Klebsiella pneumoniae, 17.06%; in the assay with Candida albicans, 6.51%; in the assay with Cryptococcus neoformans it was -6.62%.

With `COc1cccc(NC(S)=Nc2ccc(O)cc2)c1`, the Inhibition in the assay with Staphylococcus aureus was -0.11%; in the assay on Acinetobacter baumannii, -11.24%; in the assay with Escherichia coli, 8.79%; in the assay on Klebsiella pneumoniae it was 5.3%; in the assay on Candida albicans it was 8.24%; with Cryptococcus neoformans it was -9.84%.

Consider `CCOC(=O)c1cc2c(OC)c(OC)ccc2c2ncc(C#N)c(O)c12`, for which the Inhibition in the assay with Staphylococcus aureus was 2.33%; in the assay with Acinetobacter baumannii, 4.98%; in the assay with Escherichia coli it was -22.93%; in the assay with Klebsiella pneumoniae, 0.73%; with Candida albicans, 5.12%; with Cryptococcus neoformans, 44.69%.

Turning to `O=C1C2C3C=CC(CC3)C2S(=O)(=O)C2C3C=CC(CC3)C12` (stereo unspecified), the Inhibition in the assay with Staphylococcus aureus is 13.49%; in the assay with Acinetobacter baumannii, 12.35%; with Escherichia coli, 8.07%; in the assay with Klebsiella pneumoniae it was 7.08%; in the assay on Candida albicans it was 3.05%; in the assay with Cryptococcus neoformans, -7.34%.

Consider `C=CCSC(CC)(CC)C(N)=O`, for which the Inhibition is 1.95% with Staphylococcus aureus; -2.06% in the assay on Acinetobacter baumannii; -8.58% in the assay on Escherichia coli; 10.13% with Klebsiella pneumoniae; 1.53% in the assay on Candida albicans; 7.21% with Cryptococcus neoformans.

Take `Nc1ccc2c(c1)N=[N+]([O-])c1cc(N)ccc1C2`: the Inhibition was 12.24% in the assay with Staphylococcus aureus; -9.52% with Acinetobacter baumannii; 10.77% with Escherichia coli; 23.9% with Klebsiella pneumoniae; -4.33% in the assay with Candida albicans; -8.98% with Cryptococcus neoformans.

With `O=C(c1ccc(Cl)nc1)c1cccs1`, the Inhibition with Staphylococcus aureus is -3.15%; with Acinetobacter baumannii, 14.95%; in the assay on Escherichia coli it was -2.66%; in the assay on Klebsiella pneumoniae, 4.42%; in the assay on Candida albicans, 2.35%; in the assay on Cryptococcus neoformans, -1.99%.

For the molecule `O=S(=O)(O)c1ccc(/N=N/c2ccccc2)cc1`, the Inhibition with Staphylococcus aureus was -3.11%; with Acinetobacter baumannii it was 7.18%; in the assay with Escherichia coli, 5.47%; in the assay on Klebsiella pneumoniae it was 7.84%; with Candida albicans, 2.54%; with Cryptococcus neoformans, -15.64%.

As to `NS(=O)(=O)c1cc2c(cc1Cl)NC(Cc1ccccc1)NS2(=O)=O` (stereo unspecified) [BENZYLHYDROCHLOROTHIAZIDE], the Inhibition with Staphylococcus aureus was 8.57%; in the assay on Acinetobacter baumannii it was 4.78%; in the assay with Escherichia coli, 13.54%; in the assay with Klebsiella pneumoniae it was 17.47%; in the assay on Candida albicans it was 3.24%; in the assay on Cryptococcus neoformans, -10.94%.

Consider `CC(=O)Oc1ccc2cc(-c3ccccc3)c(=O)oc2c1`, for which the Inhibition in the assay with Staphylococcus aureus was 19.48%; in the assay on Acinetobacter baumannii, 8.94%; in the assay with Escherichia coli it was -2.31%; with Klebsiella pneumoniae, 17.84%; in the assay on Candida albicans, 4.89%; with Cryptococcus neoformans, -3.36%.

Consider `CNc1ncnc2c1cnn2C1CCCCO1` (stereo unspecified), for which the Inhibition was 3.48% with Staphylococcus aureus; -13.53% in the assay with Acinetobacter baumannii; 9.64% in the assay on Escherichia coli; 6.75% in the assay with Klebsiella pneumoniae; -2.26% in the assay with Candida albicans; -11.76% in the assay on Cryptococcus neoformans.

`CCCCOc1nc2c(c(=O)n(C)c(=O)n2C)n1C`: the Inhibition in the assay with Staphylococcus aureus was determined as 18.84%; with Acinetobacter baumannii, 14.19%; in the assay on Escherichia coli, 18.86%; in the assay on Klebsiella pneumoniae, 3.58%; in the assay on Candida albicans, 11%; in the assay on Cryptococcus neoformans, 10.8%.
